Values joined by “and” are separate entries in the source; they are usually repeats but may differ in a detail not shown here. Equal entries are not always repeated. About 1,100 (1.5%) of roughly 74,000 compounds were called active. Not shown: some 5% with an inconclusive outcome. The entries come from a sample that favours actives as a whole. Unmarked numbers belong to inactive results. Calls come from the whole dose curve; as a rule, active = well fitted inhibition curve with a large enough effect; inconclusive = small, poorly fitted or top-dose-only effect; inactive = no such curve, though single readings can be large or run the other way.
These compounds were tested against Polyunsaturated fatty acid lipoxygenase ALOX15 (Homo sapiens) (UniProt P16050) (assay: qHTS Assay for Inhibitors of 15-hLO (15-human lipoxygenase)). Conditions: purified 15hLO-1, xylenol orange hydroperoxide absorbance; series mostly up to 57.1 µM; activity change, negative = inhibition: at the top concentration.
From the text: Assay Overview: NIH Molecular Libraries Screening Centers Network [MLSCN] NIH Chemical Genomics Center [NCGC] MLSCN Grant: MH081283-01A1 PI Name: Holman, T.R., University of California, Santa Cruz Human lipoxygenase 15hLO-1 is a member of the closely related lipoxygenase family of enzymes which catalyze the site-specific oxidation of arachidonic acid to various hormone precursor molecules and as such is a candidate for drug development in a variety of disease areas, such as cancer and inflammation. Inhibition of 15hLO-1 activity was screened by utilizing arachidonic acid as a substrate. The extent of hydroperoxide product formation was measured by a secondary chromogenic reaction in which xylenol orange (XO, Sigma-Aldrich, cat. number 39,818-7) reacts with the ferric ions produced from the reaction between the hydroperoxide and ferrous ions. The Fe(III)-XO complex is characterized with red-shifted absorbance at 560 nm. A purified preparation of human 15hLO-1 was supplied by Professor Ted Holman, University of California, Santa Cruz.
Assay Protocol: Buffer: 25 mM Hepes pH 7.5, 0.01% Triton X-100. Reagents/Controls: Buffer in columns 3 and 4 as negative control (no enzyme). Substrate solution: 50 uM arachidonic acid (Sigma-Aldrich, St. Louis, MO) final concentration dispensed throughout the plate. Enzyme: 40 nM 15hLO-1 final concentration in columns 1, 2, 5-48. Column 1 is neutral (100% activity). Column 2 contained pin-transferred titration of NDGA (nordihidroguaiaretic acid, Sigma-Aldrich, N 5023, top concentration 10 mM in DMSO, then 1:2 dilution in duplicate). (Dilution factor: 23 nL into 4 uL.) Chromogenic detection reagent (divalent iron/xylenol orange, Fe-XO): 200 uM xylenol orange plus 300 uM ferrous ammonium sulfate prepared freshly in 50 mM sulfuric acid. Assay Steps: Three uL of enzyme were dispensed to 1536-well Greiner black clear bottom plates. Compounds and controls (23 nL) were transferred via Kalypsys PinTool. The plates were incubated for 15 min at room temperature, and then 1 uL of substrate solution was added to start the reaction. After room temperature incubation for 6 minutes, 4 uL of Fe-XO solution was added to each well followed by a short spin (1000 rpm, 15 sec) and the plates were then incubated for 30 min. The absorbance at 405 and 573 nm were measured using ViewLux (Perkin-Elmer) High-throughput CCD imager and absorbance protocol settings. The 573-to-405 absorbance ratio was used to compute reaction progress.
% is set by controls: 0 for no effect and ±100 for the full control effect; potency is the fitted concentration of half-maximal effect.
Note: nearly all actives have a fitted effect of over 55% in size.

Sequence of Polyunsaturated fatty acid lipoxygenase ALOX15 (Homo sapiens) (P16050 whole entry, looked up): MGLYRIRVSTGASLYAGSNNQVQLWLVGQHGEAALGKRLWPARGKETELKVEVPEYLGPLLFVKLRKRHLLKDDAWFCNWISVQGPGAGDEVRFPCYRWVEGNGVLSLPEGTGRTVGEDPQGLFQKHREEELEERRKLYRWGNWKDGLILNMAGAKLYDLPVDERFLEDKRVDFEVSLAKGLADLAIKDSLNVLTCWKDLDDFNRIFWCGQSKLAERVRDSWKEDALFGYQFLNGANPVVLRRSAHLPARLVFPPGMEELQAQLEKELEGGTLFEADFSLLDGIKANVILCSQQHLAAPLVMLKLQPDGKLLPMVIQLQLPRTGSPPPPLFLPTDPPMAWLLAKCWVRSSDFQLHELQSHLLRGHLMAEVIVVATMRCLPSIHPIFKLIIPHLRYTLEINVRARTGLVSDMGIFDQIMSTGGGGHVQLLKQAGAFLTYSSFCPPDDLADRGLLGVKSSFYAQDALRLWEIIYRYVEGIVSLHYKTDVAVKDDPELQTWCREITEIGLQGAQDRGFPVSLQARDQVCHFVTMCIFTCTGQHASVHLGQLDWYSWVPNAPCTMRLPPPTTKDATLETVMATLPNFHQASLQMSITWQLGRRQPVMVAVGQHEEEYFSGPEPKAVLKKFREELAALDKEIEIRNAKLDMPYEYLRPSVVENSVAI

SMILES	activity change, negative = inhibition	Potency
CC(=O)Oc1c2c(c3c(c1CC=C(C)C)O[C@@]14C(=CC5CC1C(C)(C)OC4(C/C=C(\C)C(=O)O)C5=O)C3=O)OC(C)(CCC=C(C)C)C=C2 (stereo partly drawn)	-15.5%	–
O=C(NCc1ccccn1)c1cc2ccccc2oc1=O	4.58%	–
C=C1C([C@@]2(C)C(OC(C)=O)CC(=O)O[C@@](C)(COC(C)=O)C2CC(=O)OC)C(OC=O)C(OC(=O)C(O)C(C)CC)[C@]2(C)C(c3ccoc3)CC(=O)C12O (stereo partly drawn)	-4.84%	–
CCCNC(=O)OC[C@@H]1O[C@H](c2ccccc2)C=C[C@@H]1Oc1ccc(OC)cc1	6.55% [at 11.4 µM]	–
C[C@@H]1/C=C\CC(=O)OC[C@H]2O[C@@H](C=C[C@@H]2O)[C@H](C)/C=C\CC(=O)OC[C@H]2O[C@H]1C=C[C@@H]2O	5.92% [at 11.4 µM]	–
Oc1cc(O)c2c(c1)OC(c1ccc(O)c(O)c1)C(O)C2 (stereo not drawn)	–	12.6 µM (active)
Nc1nc2c(nc(Cl)n2C2OC(CO)C(O)C2O)c(=O)[nH]1 (stereo not drawn)	0.329%	–
CC(=O)OC1CCC2(O)CC1(C)CCC1C2CC1(C)C (stereo not drawn)	-1.5%	–
Cc1cc(C)cc(C#CC2C=CC(Oc3ccc(C4CCCC4)cc3)C(CO)O2)c1 (stereo not drawn)	-14.1% [at 11.4 µM]	–
CO[C@H]1COC(=O)C/C=C\[C@H](C)COC(=O)[C@@H](OCc2ccccc2)/C=C\[C@@H]1C	5.89% [at 11.4 µM]	–
CCCCC(=O)Nc1ccc2c(c1)OCCO2	3.14%	–
O=C1OCCC=C1[C@@H](O)CCc1ccccc1	9.13% [at 11.4 µM]	–
C[C@@H](c1ccccc1)N1C(=O)[C@H]2[C@H]3[C@H](O)[C@H](O)C/C(=N/OC[C@@H](O)COCc4ccco4)[C@@H]3CC[C@@H]2C1=O	0.315% [at 11.4 µM]	–
Cc1cccc(-n2c(N)c(C(=O)N3CCN(C)CC3)sc2=S)c1	-25.1%	–
COCC(=O)N1CCC2(CCCN(c3ccccc3)C2)CC1	-7.85%	–
CCOC(=O)N/N=C1/C[C@@H](O)[C@@H](O)[C@@H]2[C@@H]3C(=O)N(CC)C(=O)[C@H]3CC[C@H]12	0.206% [at 11.4 µM]	–
CO[C@H]1COC(=O)[C@@H](C)NC(=O)C/C=C\[C@@H](C)[C@H](OC)COC(=O)C/C=C\[C@@H]1C	-1.15% [at 11.4 µM]	–
CCOC(=O)[C@]1(C(/C=C/c2ccco2)NC(=O)OC)CCCC1=O (stereo partly drawn)	5.21% [at 11.4 µM]	–
O=C(Nc1cc(N2CCOCC2)ncn1)NC1(C(F)(F)F)Oc2ccc(Cl)cc2O1 (stereo not drawn)	–	5.01 µM (active)
CO[C@@H]1COC(=O)C/C=C\[C@H](C)[C@@H](NS(=O)(=O)c2ccc(C)cc2)COC(=O)C/C=C\[C@@H]1C	7.8% [at 11.4 µM] and 8.79% [at 11.4 µM]	–
COC(=O)Nc1c(C)n(C)n(-c2ccccc2)c1=O	6.02%	–
CCn1c(SCC(=O)NCC2CCCO2)nc2cc(S(=O)(=O)N3CCCCC3)ccc21 (stereo not drawn)	4.12%	–

SMILES	activity change, negative = inhibition	Potency
CC(C)=CCC/C(C)=C/CC/C(C)=C/CC/C(C)=C/CO	-5.43%	–
CCOC(=O)NCc1ccc2c(c1)OCO2	14.8%	–
CC(C)OC(=O)C(C#N)c1nc2ccccc2nc1N1CCN(Cc2ccccc2)CC1 (stereo not drawn)	8.6%	–
COC(=O)CSC1=C(C#N)C(c2ccccc2OC)C(C(=O)OC)C(=O)N1 (stereo not drawn)	-4.29% [at 11.4 µM]	–
Cc1ccnc(-n2sc3ccccc3c2=O)n1	–	20 µM (active)
Cn1c(COc2ccc(Cl)cc2)nc2ccccc2c1=O	–	25.1 µM (active)
N#CC1=C(N)Oc2c(sc3ccccc23)C1c1ccco1 (stereo not drawn)	–	3.98 µM (active)
CC(C)CCNc1nc(N2CCCC2)c2c(c1C#N)CCN(C)C2	-17.6%	–
COCn1c(COc2ccccc2)nc2ccccc21	-9.11% [at 11.4 µM]	–
CSc1sc(C)cc1C1C(C#N)=C(N)N(c2cccnc2)C2=C1C(=O)CCC2 (stereo not drawn)	–	15.8 µM (active)
Nc1nc2nc(Cl)[nH]c2c(=O)[nH]1	1.53%	–
Cc1ccc2c(c1)C(O)(CC(=O)c1cccnc1)C(=O)N2 (stereo not drawn)	0.486%	–
C/C=C(/C)C(=O)OC1Cc2c(ccc3ccc(=O)oc23)OC1(C)C (stereo not drawn)	-11.6%	–
O=C(O)C(O)[C@@](O)(Cc1ccc(O)cc1)C(=O)O (stereo partly drawn)	-7.52%	–
O=C(OCc1cc2ccccc2[nH]c1=O)c1cccnc1	-1.72%	–
Cc1cccc(C(=O)O)c1[N+](=O)[O-]	2.6%	–
CCOc1ccc2[nH]c(=O)c(CN(Cc3nnnn3Cc3ccccc3)CC3CCCO3)cc2c1 (stereo not drawn)	7.24%	–
CCn1c(SCC(=O)Nc2nc3ccc(OC)cc3s2)nnc1-c1ccoc1C	-5.95%	–
Cc1cccc(Br)c1	1.29%	–
Cc1ccc(C)c(NC(=O)CSc2nnc(Cc3cccn3C)n2-c2ccc(F)cc2)c1	-17.4%	–
N#Cc1c(N)sc2c1CCN(C(=O)OCc1ccccc1)C2	–	15.8 µM (active)

From PubChem BioAssay AID887 (National Center for Advancing Translational Sciences (NCATS), 2007)
